# In the supplement of paper PMC11732987, “Enantioselective OTUD7B fragment discovery through chemoproteomics screening and high-throughput optimisation” (Communications Chemistry, 2025):
# Unmarked numbers belong to inactive results.
# Legend:
# Test in all cases: log2 ratio of Biotin-Ahx-Ub-VS probe labelling (fragment/DMSO); higher = less target engagement (more negative = stronger competition), active = hit call of the paper (q ≤ 0.05, log2 ratio ≤ -1)
# Settings in all cases: compound concentration: 200 uM; treatment time: 3 h
# OTUD6B = target: T1, OTUD6B (UniProt Q8N6M0)
# T1 sequence (whole entry): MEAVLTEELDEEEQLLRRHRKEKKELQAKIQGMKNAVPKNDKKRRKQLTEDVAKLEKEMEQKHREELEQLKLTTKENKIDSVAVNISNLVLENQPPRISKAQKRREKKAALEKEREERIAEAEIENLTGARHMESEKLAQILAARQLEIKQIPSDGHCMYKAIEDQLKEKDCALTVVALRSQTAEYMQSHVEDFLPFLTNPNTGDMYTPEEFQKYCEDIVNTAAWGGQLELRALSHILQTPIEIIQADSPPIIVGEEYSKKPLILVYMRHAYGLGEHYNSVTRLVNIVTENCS
# In short: (§1)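 Using Biotin-Ahx-Ub-VS at 0.5 µM final for 1 h, DUBs were labelled in HEK293T lysate (495 µg per sample) that had first been treated in triplicate with fragment at 200 µM or vehicle for 3 h. NeutrAvidin enrichment, LysC and trypsin digestion and diaPASEF LC-MS/MS followed. Spectronaut label-free quantities were global-median-normalised. Values are average log2 fragment/vehicle ratios by unpaired t-test, using proteins with ≥2 unique peptides.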
# OTUD7B = target: T2, OTUD7B (UniProt Q6GQQ9)
# T2 sequence (whole entry): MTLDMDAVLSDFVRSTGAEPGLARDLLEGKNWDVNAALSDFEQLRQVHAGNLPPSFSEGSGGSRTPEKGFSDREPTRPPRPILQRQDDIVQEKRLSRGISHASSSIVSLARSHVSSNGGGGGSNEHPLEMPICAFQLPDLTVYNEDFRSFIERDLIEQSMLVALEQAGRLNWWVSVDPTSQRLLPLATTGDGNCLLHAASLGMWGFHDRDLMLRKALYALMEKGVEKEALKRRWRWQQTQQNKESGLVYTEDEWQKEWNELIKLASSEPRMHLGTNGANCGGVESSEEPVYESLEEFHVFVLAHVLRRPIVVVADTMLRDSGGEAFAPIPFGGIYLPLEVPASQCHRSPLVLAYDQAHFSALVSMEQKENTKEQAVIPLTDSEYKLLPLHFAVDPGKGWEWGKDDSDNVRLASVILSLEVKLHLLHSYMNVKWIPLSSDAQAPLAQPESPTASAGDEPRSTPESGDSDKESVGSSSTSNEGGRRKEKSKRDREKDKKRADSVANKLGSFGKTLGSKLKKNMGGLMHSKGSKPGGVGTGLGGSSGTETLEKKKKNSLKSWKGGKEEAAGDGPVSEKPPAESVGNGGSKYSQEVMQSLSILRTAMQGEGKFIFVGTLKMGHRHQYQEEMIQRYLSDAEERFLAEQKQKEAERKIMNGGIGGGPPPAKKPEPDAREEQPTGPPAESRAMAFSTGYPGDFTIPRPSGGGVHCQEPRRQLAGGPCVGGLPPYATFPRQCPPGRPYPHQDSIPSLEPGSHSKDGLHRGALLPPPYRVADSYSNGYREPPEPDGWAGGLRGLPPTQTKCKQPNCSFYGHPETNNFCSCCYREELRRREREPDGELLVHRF
# In short: as §1
# PRPF8 = PRPF8 (UniProt Q6P2Q9)
# In short: as §1
# PSMD7 = target: T3, PSMD7 (UniProt P51665)
# T3 sequence (whole entry): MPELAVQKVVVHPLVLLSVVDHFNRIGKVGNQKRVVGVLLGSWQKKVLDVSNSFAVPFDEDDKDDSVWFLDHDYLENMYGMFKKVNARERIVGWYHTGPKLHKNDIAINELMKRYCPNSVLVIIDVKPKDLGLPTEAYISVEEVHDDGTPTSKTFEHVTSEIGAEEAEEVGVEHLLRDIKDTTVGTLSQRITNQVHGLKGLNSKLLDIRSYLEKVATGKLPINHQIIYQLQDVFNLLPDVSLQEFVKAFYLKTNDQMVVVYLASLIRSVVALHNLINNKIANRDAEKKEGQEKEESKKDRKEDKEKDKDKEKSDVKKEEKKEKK
# In short: as §1
# UCHL1 = UCHL1 (UniProt P09936)
# Sequence of UCHL1 (P09936 whole entry, looked up): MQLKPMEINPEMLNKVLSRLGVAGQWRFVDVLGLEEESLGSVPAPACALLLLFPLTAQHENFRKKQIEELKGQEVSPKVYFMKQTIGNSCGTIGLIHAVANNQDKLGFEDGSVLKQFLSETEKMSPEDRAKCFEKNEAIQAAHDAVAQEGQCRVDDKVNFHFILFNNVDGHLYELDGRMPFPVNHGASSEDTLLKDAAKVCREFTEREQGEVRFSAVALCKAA
# In short: as §1
# UCHL3 = target: T4, UCHL3 (UniProt P15374)
# T4 sequence (whole entry): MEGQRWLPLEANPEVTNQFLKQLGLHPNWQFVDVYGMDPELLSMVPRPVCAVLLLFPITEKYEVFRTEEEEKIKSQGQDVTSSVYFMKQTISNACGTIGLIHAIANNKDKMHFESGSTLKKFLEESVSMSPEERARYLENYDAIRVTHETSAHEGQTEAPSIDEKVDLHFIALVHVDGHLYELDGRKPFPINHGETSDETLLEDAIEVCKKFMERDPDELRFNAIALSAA
# In short: as §1
# UCHL5 = target: T5, UCHL5 (UniProt Q9Y5K5)
# T5 sequence (whole entry): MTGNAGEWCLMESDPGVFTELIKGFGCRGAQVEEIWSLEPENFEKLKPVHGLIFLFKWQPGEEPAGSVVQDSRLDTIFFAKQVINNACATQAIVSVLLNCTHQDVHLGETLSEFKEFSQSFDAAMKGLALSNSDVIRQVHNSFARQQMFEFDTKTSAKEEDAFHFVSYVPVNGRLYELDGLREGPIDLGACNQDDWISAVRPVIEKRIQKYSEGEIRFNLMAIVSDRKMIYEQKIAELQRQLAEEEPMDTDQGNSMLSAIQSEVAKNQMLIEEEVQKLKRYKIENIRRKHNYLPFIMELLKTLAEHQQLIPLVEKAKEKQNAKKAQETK
# In short: as §1
# USP10 = USP10 (UniProt Q14694)
# Sequence of USP10 (Q14694 whole entry): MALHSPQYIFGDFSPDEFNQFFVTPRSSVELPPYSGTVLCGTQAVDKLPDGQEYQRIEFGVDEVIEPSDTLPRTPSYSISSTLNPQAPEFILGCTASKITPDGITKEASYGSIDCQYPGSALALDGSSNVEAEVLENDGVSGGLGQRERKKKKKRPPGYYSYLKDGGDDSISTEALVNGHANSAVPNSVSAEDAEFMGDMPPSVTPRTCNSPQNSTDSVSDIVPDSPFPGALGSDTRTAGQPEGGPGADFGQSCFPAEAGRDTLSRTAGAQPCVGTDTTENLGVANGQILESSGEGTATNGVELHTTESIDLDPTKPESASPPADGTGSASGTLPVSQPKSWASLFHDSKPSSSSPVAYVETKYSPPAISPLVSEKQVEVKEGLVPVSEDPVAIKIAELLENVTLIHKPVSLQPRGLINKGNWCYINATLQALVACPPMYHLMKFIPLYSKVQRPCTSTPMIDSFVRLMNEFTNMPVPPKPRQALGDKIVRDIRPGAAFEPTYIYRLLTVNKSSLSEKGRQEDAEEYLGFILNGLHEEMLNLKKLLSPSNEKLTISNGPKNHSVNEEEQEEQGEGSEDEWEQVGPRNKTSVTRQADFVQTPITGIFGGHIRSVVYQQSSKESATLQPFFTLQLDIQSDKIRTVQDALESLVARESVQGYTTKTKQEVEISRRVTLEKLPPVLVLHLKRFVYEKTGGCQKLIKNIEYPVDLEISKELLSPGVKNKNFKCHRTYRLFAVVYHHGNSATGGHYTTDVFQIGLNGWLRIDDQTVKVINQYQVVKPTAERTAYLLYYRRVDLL
# In short: as §1
# USP15 = target: T6, USP15 (UniProt Q9Y4E8)
# T6 sequence (whole entry): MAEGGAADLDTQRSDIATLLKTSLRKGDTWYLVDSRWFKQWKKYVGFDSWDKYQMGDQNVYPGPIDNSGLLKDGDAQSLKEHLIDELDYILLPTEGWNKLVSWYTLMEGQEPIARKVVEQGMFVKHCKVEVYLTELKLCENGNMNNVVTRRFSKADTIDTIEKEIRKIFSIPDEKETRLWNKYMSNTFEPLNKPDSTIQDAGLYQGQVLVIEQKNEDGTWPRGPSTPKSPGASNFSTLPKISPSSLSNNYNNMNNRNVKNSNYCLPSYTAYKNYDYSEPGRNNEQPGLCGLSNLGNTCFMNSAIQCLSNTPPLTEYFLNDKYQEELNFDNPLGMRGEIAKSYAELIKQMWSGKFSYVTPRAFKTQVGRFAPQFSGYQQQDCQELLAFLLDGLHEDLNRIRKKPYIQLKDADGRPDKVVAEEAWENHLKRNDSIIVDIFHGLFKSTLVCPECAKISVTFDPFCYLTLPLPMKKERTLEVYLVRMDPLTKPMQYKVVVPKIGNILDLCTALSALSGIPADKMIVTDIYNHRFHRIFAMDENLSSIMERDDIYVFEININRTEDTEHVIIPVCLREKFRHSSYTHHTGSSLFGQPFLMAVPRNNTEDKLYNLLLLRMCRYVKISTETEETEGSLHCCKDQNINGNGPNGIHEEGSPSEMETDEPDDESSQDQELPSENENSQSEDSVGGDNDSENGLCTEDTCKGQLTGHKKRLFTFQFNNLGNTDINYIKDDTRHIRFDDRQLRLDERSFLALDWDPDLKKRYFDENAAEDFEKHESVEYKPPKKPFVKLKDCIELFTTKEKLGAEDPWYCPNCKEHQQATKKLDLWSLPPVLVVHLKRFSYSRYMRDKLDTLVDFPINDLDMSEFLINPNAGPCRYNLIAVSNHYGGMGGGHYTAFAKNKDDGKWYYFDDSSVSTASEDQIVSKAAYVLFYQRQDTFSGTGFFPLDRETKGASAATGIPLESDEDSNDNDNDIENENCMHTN
# In short: as §1
# USP16 = USP16 (UniProt Q9Y5T5)
# Sequence of USP16 (Q9Y5T5 whole entry, looked up): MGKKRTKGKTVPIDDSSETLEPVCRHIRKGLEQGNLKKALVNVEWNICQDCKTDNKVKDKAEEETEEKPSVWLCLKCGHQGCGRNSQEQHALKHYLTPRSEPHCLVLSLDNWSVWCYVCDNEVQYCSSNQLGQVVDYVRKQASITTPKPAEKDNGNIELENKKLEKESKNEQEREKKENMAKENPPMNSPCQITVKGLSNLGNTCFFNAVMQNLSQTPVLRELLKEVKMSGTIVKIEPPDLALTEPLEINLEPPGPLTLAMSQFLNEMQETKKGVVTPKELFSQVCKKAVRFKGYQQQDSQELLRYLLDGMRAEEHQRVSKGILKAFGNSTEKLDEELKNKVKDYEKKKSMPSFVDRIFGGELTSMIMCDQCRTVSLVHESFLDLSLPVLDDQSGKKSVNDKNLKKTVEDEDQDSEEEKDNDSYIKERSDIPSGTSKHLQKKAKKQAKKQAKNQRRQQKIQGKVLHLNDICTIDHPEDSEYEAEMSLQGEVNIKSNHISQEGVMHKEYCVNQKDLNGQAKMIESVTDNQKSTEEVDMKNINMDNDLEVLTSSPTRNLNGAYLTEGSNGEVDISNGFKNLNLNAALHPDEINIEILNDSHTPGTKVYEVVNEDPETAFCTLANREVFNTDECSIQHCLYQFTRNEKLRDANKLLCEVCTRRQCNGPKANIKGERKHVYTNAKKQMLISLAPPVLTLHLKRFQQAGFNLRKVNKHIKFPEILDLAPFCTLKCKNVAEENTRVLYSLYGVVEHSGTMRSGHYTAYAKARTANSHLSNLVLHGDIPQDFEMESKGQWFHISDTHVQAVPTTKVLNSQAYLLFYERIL
# In short: as §1
smiles,measurement,setting,value
O=C(CCl)N1CCOCC1C1CC1 (stereo not given),log2 ratio of Biotin-Ahx-Ub-VS probe labelling,OTUD6B,-0.211
same,log2 ratio of Biotin-Ahx-Ub-VS probe labelling,OTUD7B,-0.512
same,log2 ratio of Biotin-Ahx-Ub-VS probe labelling,PRPF8,-0.182
same,log2 ratio of Biotin-Ahx-Ub-VS probe labelling,PSMD7,-0.142
same,log2 ratio of Biotin-Ahx-Ub-VS probe labelling,UCHL1,-1.92 (active)
same,log2 ratio of Biotin-Ahx-Ub-VS probe labelling,UCHL3,0.225
same,log2 ratio of Biotin-Ahx-Ub-VS probe labelling,UCHL5,-0.257
same,log2 ratio of Biotin-Ahx-Ub-VS probe labelling,USP10,-0.0983
same,log2 ratio of Biotin-Ahx-Ub-VS probe labelling,USP15,-0.122
same,log2 ratio of Biotin-Ahx-Ub-VS probe labelling,USP16,-0.345
